PubChem BioAssay (NCATS)
Where “and” joins values, the source holds several entries; their conditions need not be identical. Equal values may be shown once. Inconclusive results are not listed. Calls of active or inactive are those of the source. Unless noted, calls come from the whole dose curve.

system: not listed separately; experiment: qHTS assay for small molecule antagonists of peroxisome proliferator-activated receptor delta signaling (AID 588535; active = well fitted inhibition curve with a large enough effect in the signal ratio, with a control signal flat, not every such curve was filed as active; the % refers to the signal ratio;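 for max response: cells co-treated with a PPAR-delta agonist as stimulator during compound exposure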); conditions: HEK293T PPARd-UAS-bla, beta-lactamase FRET ratio, 18 h; 460 nm channel
Outline: (§1)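 Fluorescence from CCF4-loaded GeneBLAzer PPAR-delta-UAS-bla HEK293T cells (2 hrs RT loading) quantified reporter inhibition after an 18 hr, 37 C compound exposure across a titration.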

SMILES | max response
Cc1ccc(Br)cc1 | 4.44%
CC(=O)OCCC(C)C | -13.3%
Cc1cccc(C)c1[N+](=O)[O-] | 9.63% and 31.4%
CCN(CC)c1cccc(O)c1 | 12.9%
NC(=O)c1cccc([N+](=O)[O-])c1 | -10.1%
CC(C)Nc1ccccc1 | 31.6%
c1ccc2n[nH]nc2c1 | -32.1%
CCCCCO | -5.82%
Cc1ccc(S(=O)(=O)NC2CCCCC2)cc1 | 42.4%
O=C(O)c1ccccc1C(=O)O | 14.7%
CNC(=O)c1ccccc1 | 1.71%
Nc1ccccc1[N+](=O)[O-] | 35.9%
O=C(O)c1cc(Cl)cc(Cl)c1 | 29.5%
CC(=O)C1(C)CC2=C(CCCC2(C)C)CC1C (stereo unspecified) | 12.6%
C=C(C)C(=O)OCC(C)O (stereo unspecified) | 24.5%
Cc1ccc(C)c([N+](=O)[O-])c1 | -7.2%
Cc1ccc2ncccc2c1 | 20.6%
Nc1c(Cl)cc(Cl)cc1Cl | 1.78%
CC(O)CC(C)O (stereo unspecified) | 7.44%

molecular target: Peroxisome proliferator-activated receptor delta (Homo sapiens) (UniProt Q03181); experiment: as above; conditions: HEK293T PPARd-UAS-bla, beta-lactamase FRET ratio, 18 h; series mostly up to 76.7 µM; activity change, negative = inhibition: at the top concentration
Outline: as §1

Sequence of Peroxisome proliferator-activated receptor delta (Homo sapiens) (Q03181 whole entry, looked up): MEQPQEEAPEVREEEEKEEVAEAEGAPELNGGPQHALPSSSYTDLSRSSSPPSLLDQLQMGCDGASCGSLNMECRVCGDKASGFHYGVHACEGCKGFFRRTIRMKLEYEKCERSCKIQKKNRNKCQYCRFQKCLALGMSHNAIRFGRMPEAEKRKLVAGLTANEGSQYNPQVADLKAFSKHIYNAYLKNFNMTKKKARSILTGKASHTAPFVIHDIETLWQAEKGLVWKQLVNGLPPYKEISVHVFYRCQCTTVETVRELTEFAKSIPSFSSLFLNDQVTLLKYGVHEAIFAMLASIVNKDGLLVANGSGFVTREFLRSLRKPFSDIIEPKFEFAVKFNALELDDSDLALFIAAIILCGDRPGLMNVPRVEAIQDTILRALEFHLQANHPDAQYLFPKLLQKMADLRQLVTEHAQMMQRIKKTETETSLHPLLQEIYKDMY

SMILES | activity change, negative = inhibition
Cc1ccc(Br)cc1 | -17.9% (inactive)
CC(=O)OCCC(C)C | -16.9% (inactive)
CCN(CC)c1cccc(O)c1 | 0.144% (inactive)
NC(=O)c1cccc([N+](=O)[O-])c1 | -17.7% (inactive)
CC(C)Nc1ccccc1 | 14.8% (inactive)
c1ccc2n[nH]nc2c1 | -40.3% (inactive)
CCCCCO | -17.8% (inactive)
Cc1ccc(S(=O)(=O)NC2CCCCC2)cc1 | -4.37% (inactive)
O=C(O)c1ccccc1C(=O)O | -11.5% (inactive)
CNC(=O)c1ccccc1 | 5.35% (inactive)
Nc1ccccc1[N+](=O)[O-] | 9.92% (inactive)
O=C(O)c1cc(Cl)cc(Cl)c1 | 7.64% (inactive)
CC(=O)C1(C)CC2=C(CCCC2(C)C)CC1C (stereo unspecified) | -13.3% (inactive)
C=C(C)C(=O)OCC(C)O (stereo unspecified) | 6.95% (inactive)
Cc1ccc(C)c([N+](=O)[O-])c1 | -12.7% (inactive)
Cc1ccc2ncccc2c1 | -2.26% (inactive)
Nc1c(Cl)cc(Cl)cc1Cl | 3.9% (inactive)
CC(O)CC(C)O (stereo unspecified) | 2.22% (inactive)

molecular target: Peroxisome proliferator-activated receptor gamma (Homo sapiens) (UniProt P37231); experiment: qHTS assay for small molecule agonists of peroxisome proliferator-activated receptor gamma signaling (AID 588536; active = well fitted curve in the direction sought with a large enough effect in the signal ratio, with a control signal flat, not every such curve was filed as active; the % refers to the signal ratio;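 note: 0% = DMSO basal wells and 100% = rosiglitazone at 2 µM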); conditions: HEK293 PPARg-UAS-bla, beta-lactamase ratio, 16 h, percent of rosiglitazone response, DMSO as zero; series mostly up to 76.7 µM; activation: at the top concentration
Outline: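 This is an agonist-mode beta-lactamase reporter assay in HEK293 PPAR-gamma-UAS-bla cells with 1% charcoal/dextran FBS. Compound titrations ran 16 h at 37 C before CCF4 detection. EC50 and efficacy are Hill fits scaled to 2 uM rosiglitazone (100%) and DMSO basal.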

Sequence of Peroxisome proliferator-activated receptor gamma (Homo sapiens) (P37231 whole entry, looked up): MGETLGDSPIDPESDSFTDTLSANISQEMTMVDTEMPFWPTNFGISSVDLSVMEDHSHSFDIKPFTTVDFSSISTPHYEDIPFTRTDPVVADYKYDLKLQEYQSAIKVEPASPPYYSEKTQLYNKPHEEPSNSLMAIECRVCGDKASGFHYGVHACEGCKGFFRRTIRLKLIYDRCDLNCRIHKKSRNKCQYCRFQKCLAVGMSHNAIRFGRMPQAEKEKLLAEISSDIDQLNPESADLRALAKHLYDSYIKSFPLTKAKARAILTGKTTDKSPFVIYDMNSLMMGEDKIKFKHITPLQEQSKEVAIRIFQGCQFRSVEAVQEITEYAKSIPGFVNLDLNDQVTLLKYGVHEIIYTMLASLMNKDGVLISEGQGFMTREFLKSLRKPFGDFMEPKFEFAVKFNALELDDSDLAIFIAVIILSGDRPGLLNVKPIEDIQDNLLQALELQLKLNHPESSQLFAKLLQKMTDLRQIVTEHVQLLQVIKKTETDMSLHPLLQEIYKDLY

SMILES | activation | outcome
Cc1ccco1 | -2.48% (inactive) | 
Cc1ccc(Br)cc1 | -2.55% (inactive) | 
CC(=O)OCCC(C)C | 2.44% (inactive) | 
Cc1cccc(C)c1[N+](=O)[O-] |  | inactive
CCN(CC)c1cccc(O)c1 | 2.03% (inactive) | 
NC(=O)c1cccc([N+](=O)[O-])c1 | 0.915% (inactive) | 
O=C(O)c1ccc(Cl)cc1Cl | 4.04% (inactive) | 
CC(C)Nc1ccccc1 | 0.697% (inactive) | 
c1ccc2n[nH]nc2c1 | 6.28% (inactive) | 
Cc1ccc(S(=O)(=O)NC2CCCCC2)cc1 | -2.52% (inactive) | 
OC1CCCC1 | -3.18% (inactive) | 
C=C(C)OC(C)=O | 1.19% (inactive) | 
CSc1ccc(C=O)cc1 | 0.679% (inactive) | 
Cc1ccccc1C(=O)O | 1.13% (inactive) | 
CC(C)N=C=NC(C)C | 6.87% (inactive) | 
Cc1ccc2ccccc2c1[N+](=O)[O-] | 2.36% (inactive) | 
CNC(=O)c1ccccc1 | 0.629% (inactive) | 

SMILES | activation | outcome
Nc1ccccc1[N+](=O)[O-] | 2.29% (inactive) | 
O=C(O)c1cc(Cl)cc(Cl)c1 | 8.03% (inactive) | 
CO[Si](CCCNCCC[Si](OC)(OC)OC)(OC)OC | -1.39% (inactive) | 
CC(=O)C1(C)CC2=C(CCCC2(C)C)CC1C (stereo unspecified) | -0.885% (inactive) | 
CCOCCO | -1.16% (inactive) | 
NC(=O)CCCCC(N)=O | 1.51% (inactive) | 
Cc1ccc(C)c([N+](=O)[O-])c1 | 2.98% (inactive) | 
Nc1ccc([N+](=O)[O-])c(N)c1 | -2.72% (inactive) | 
CCOc1ccccc1N | -2% (inactive) | 
CC1(N)CCC(C(C)(C)N)CC1 (stereo unspecified) | -0.365% (inactive) | 
Cc1ccc2ncccc2c1 | 0.232% (inactive) | 
C=CCn1c(=O)n(CC=C)c(=O)n(CC=C)c1=O | -2.56% (inactive) | 
O=Cc1ccc(C(=O)O)cc1 | 0.713% (inactive) | 
Nc1c(Cl)cc(Cl)cc1Cl | -2.63% (inactive) | 
Nc1nc(CC(=O)O)cs1 | -1.46% (inactive) | 
CC(O)CC(C)O (stereo unspecified) | 4.24% (inactive) | 

molecular target: Peroxisome proliferator-activated receptor gamma (Homo sapiens) (UniProt P37231); experiment: qHTS assay for small molecule antagonists of peroxisome proliferator-activated receptor gamma signaling (AID 588537; active = well fitted inhibition curve with a large enough effect in the signal ratio, with a control signal flat, not every such curve was filed as active; the % refers to the signal ratio;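 note: reporter cells co-stimulated with 50 nM rosiglitazone agonist during compound treatment; % of control where 0% means no effect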); conditions: HEK293 PPARg-UAS-bla, beta-lactamase ratio, antagonist mode; series mostly up to 76.8 µM; activity, negative = inhibition: at the top concentration
Outline: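 Fluorescence at 460 and 530 nm (405 nm excitation) reported beta-lactamase cleavage of CCF4 after 2 h room-temperature loading. HEK293 reporter cells in 1% charcoal/dextran-treated FBS had received compound and rosiglitazone for 16 h.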

SMILES | activity, negative = inhibition
Cc1ccco1 | -6.63% (inactive)
Cc1ccc(Br)cc1 | 11.2% (inactive)
CC(=O)OCCC(C)C | 7.21% (inactive)
Cc1cccc(C)c1[N+](=O)[O-] | 7.23% (inactive)
NC(=O)c1cccc([N+](=O)[O-])c1 | -2.96% (inactive)
OC1CCCC1 | 8.48% (inactive)
CC(C)N=C=NC(C)C | 7.42% (inactive)
Cc1ccc2ccccc2c1[N+](=O)[O-] | 12.6% (inactive)
Cc1ccc2nc(-c3ccc(N)cc3)sc2c1S(=O)(=O)O | -4.34% (inactive)
CNC(=O)c1ccccc1 | 4.39% (inactive)
Nc1ccccc1[N+](=O)[O-] | 4.81% (inactive)
O=C(O)c1cc(Cl)cc(Cl)c1 | 15.4% (inactive)
CO[Si](CCCNCCC[Si](OC)(OC)OC)(OC)OC | 8.95% (inactive)
NC(=O)CCCCC(N)=O | -1.79% (inactive)
Cc1ccc(C)c([N+](=O)[O-])c1 | -8.04% (inactive)
Nc1ccc([N+](=O)[O-])c(N)c1 | -2.24% (inactive)
C=CCn1c(=O)n(CC=C)c(=O)n(CC=C)c1=O | -7% (inactive)
Nc1c(Cl)cc(Cl)cc1Cl | 6.55% (inactive)
Nc1nc(CC(=O)O)cs1 | -14.2% (inactive)
CC(O)CC(C)O (stereo unspecified) | 14.5% (inactive)

molecular target: Vitamin D3 receptor (Homo sapiens) (UniProt P11473); experiment: qHTS assay for small molecule antagonists of vitamin D receptor signaling (AID 588541); conditions: HEK293T VDR-UAS-bla, beta-lactamase ratio, antagonist mode; series mostly up to 76.7 µM; activity change, negative = inhibition: at the top concentration;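 note: receptor activated by calcitriol during compound treatment; % is set by controls: 0 for no effect and ±100 for the full control effect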
Outline: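 VDR-UAS-bla HEK293T cells in 2% charcoal-stripped FBS were stimulated with 1-alpha,25-dihydroxyvitamin D3 (3 nM final) plus compound for 16 h at 37 C. The beta-lactamase CCF4 readout was normalized to 50 nM agonist and DMSO, and Hill fits gave IC50.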

Sequence of Vitamin D3 receptor (Homo sapiens) (P11473 whole entry, looked up): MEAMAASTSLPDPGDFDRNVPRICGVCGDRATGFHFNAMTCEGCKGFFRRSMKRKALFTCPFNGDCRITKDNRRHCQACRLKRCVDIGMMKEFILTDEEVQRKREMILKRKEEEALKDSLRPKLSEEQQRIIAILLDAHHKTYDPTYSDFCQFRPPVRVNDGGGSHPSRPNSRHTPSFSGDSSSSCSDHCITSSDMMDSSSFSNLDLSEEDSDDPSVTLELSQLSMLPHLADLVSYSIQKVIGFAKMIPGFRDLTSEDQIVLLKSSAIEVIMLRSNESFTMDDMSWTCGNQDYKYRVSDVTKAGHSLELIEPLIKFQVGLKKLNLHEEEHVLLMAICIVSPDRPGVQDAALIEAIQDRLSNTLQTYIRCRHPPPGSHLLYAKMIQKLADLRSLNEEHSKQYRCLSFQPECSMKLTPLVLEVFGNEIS

SMILES | activity change, negative = inhibition | outcome
Cc1ccco1 | -5.81% (inactive) | 
Cc1ccc(Br)cc1 | -4.35% (inactive) | 
Cc1cccc(C)c1[N+](=O)[O-] |  | inactive
CC/C(C)=N/O | -3.49% (inactive) | 
O=C(O)c1ccc(Cl)cc1Cl | -0.101% (inactive) | 
CC(C)Nc1ccccc1 | 2.9% (inactive) | 
OC1CCCC1 | -9.3% (inactive) | 
C=C(C)OC(C)=O | -1.11% (inactive) | 
CSc1ccc(C=O)cc1 | 5.53% (inactive) | 
CC(C)CO | -1.59% (inactive) | 
Cc1ccc2nc(-c3ccc(N)cc3)sc2c1S(=O)(=O)O | 6.25% (inactive) | 
CO[Si](CCCNCCC[Si](OC)(OC)OC)(OC)OC | -9.09% (inactive) | 
CCOCCO | -2.53% (inactive) | 
NC(=O)CCCCC(N)=O | 1.35% (inactive) | 
C=C(C)C(=O)OCC(C)O (stereo unspecified) | 6.17% (inactive) | 
Nc1ccc([N+](=O)[O-])c(N)c1 | -2.74% (inactive) | 
CCOc1ccccc1N | 3.87% (inactive) | 
CC1(N)CCC(C(C)(C)N)CC1 (stereo unspecified) | -5.26% (inactive) | 
CC1=C(/C=C/C(C)=C/C=C/C(C)=C\C=O)C(C)(C)CCC1 | -48.8% (inactive) | 
Nc1c(Cl)cc(Cl)cc1Cl | 3.22% (inactive) | 
CC(O)CC(C)O (stereo unspecified) | 4.63% (inactive) | 
